Laboratory results: PubChem BioAssay (Tox21)
Results filed as inconclusive are left out. A call without a number means that no potency is given here. Active and inactive are the calls of the source. Unless noted, the call rests on the fitted dose curve.

Tests used:
[1] = Nuclear factor erythroid 2-related factor 2/antioxidant responsive element (Nrf2/ARE) small molecule agonists: qHTS cell viability counter screen in human keratinocytes (AID 1919968; active means well fitted curve in the direction sought with a large enough effect in the repeat runs; an effect the other way counts as inactive or inconclusive; further: nearly all actives have a fitted effect of over 55% in size; further: potency means the concentration at half of the fitted maximal effect)
Summary of the method: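 KeratinoSens cells (HaCaT keratinocytes stably carrying an ARE-luciferase reporter) were seeded at 1,500 cells/well and rested 5 h at 37 C/5% CO2. They were then exposed to compounds in DMSO for 23 h. Viability was read by CellTiter-Fluor fluorescence after 1 h.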

[2] = target: Gonadotropin-releasing hormone receptor (Homo sapiens) (UniProt P30968); experiment: Human gonadotropin-releasing hormone receptor (GnRHR) small molecule agonists, calcium flux assay in GnRHR-HEK293 cells (AID 1920063); further: nearly all actives have a fitted effect of over 35% in size
Summary of the method: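 HEK293 cells stably expressing human GnRHR were plated 18 h at 37 °C, loaded with calcium dye 1 h at 37 °C, then given compound in agonist mode; fluorescence (Ex/Em 480/540) read kinetically for 3 min at 1 s intervals.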

[3] = target: KiSS-1 receptor (Homo sapiens) (UniProt Q969F8); experiment: Human kisspeptin (KISS1R) small molecule agonists, calcium flux assay in KISS1R-HEK293 cells (AID 1920064; active means well fitted curve in the direction sought with a large enough effect in the repeat runs; an effect the other way counts as inactive or inconclusive)
Summary of the method: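 HEK293 cells stably expressing human KISS1R were plated 18 h at 37 °C, loaded with calcium dye for 1 h at 37 °C, then given compound by pin tool. Fluorescence (Ex/Em 480/540) was read kinetically for 3 min.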

[4] = p53 small molecule agonists, cell-based qHTS assay with human liver microsomes: qHTS cell viability counter screen (AID 1963579); further: nearly all actives have a fitted effect of over 45% in size
Summary of the method: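 After the 460/530 nm beta-lactamase read, CellTiter-Glo was added to the same wells and luminescence measured after 30 min at room temperature, giving viability of p53RE-bla cells treated 16 h with compounds plus microsomes and NADPH.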

[5] = p53 small molecule agonists, cell-based qHTS assay with rat liver microsomes: qHTS cell viability counter screen (AID 1963580); further: nearly all actives have a fitted effect of over 45% in size; further: potency means the concentration at half of the fitted maximal effect
Summary of the method: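 In HCT-116 cells carrying a p53 response element-bla reporter, compounds were metabolically activated in situ by rat liver microsomes with NADPH over 16 h. Cell ATP content then served as the cytotoxicity measure.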

[6] = target: Muscarinic acetylcholine receptor M1 (Homo sapiens) (UniProt P11229); experiment: Cholinergic receptor muscarinic 1 (CHRM1) small molecule antagonists, cell-based qHTS assay (AID 1963588); further: nearly all actives have a fitted effect of over 40% in size; further: potency means the concentration at half of the fitted maximal effect
Summary of the method: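 CHRM1-CHO calcium-flux assay, antagonist mode. Cells were seeded 18 h, dye-loaded 1 h at 37 C and given compound for 5 min at RT, then acetylcholine was added at 50nM. FDSS fluorescence was read 3 min; 15 concentrations, three runs.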

[7] = target: Muscarinic acetylcholine receptor M1 (Homo sapiens) (UniProt P11229); experiment: Cholinergic receptor muscarinic 1 (CHRM1) small molecule agonists, cell-based qHTS assay (AID 1963589); further: nearly all actives have a fitted effect of over 35% in size
Summary of the method: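 CHO cells stably expressing human CHRM1, seeded 18 h at 37 C/5% CO2, dye-loaded 1 h at 37 C, then given compound in agonist mode; intracellular calcium fluorescence read kinetically at 1 s intervals. Fifteen concentrations, three independent runs.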

[8] = target: Beta-2 adrenergic receptor (Homo sapiens) (UniProt P07550); experiment: Adrenergic beta2 receptor (ADRB2) small molecule antagonists, cell-based qHTS assay (AID 1963592); further: series mostly up to about 92 µM; nearly all actives have a fitted effect of over 50% in size
Summary of the method: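 Cells (CHO, stable ADRB2 overexpression) incubated 18-20hr at 37C; compounds added from DMSO; agonist mix (1nM isoproterenol, 100uM IBMX, 25uM Ro-20-1724) added; 0.5hr RT; d2-cAMP and anti-cAMP-cryptate added; 1hr RT; 665/615 nm read.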

[9] = target: D(2) dopamine receptor (Homo sapiens) (UniProt P14416); experiment: Dopamine D2 receptor (DRD2) small molecule agonists, cell-based qHTS assay (AID 1963594); further: nearly all actives have a fitted effect of over 35% in size
Summary of the method: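 HEK293 cells stably expressing DRD2 were cultured 24 h at 37 C, then given Ro20-1724 (0.1 mM final) and compounds for 10 min at room temperature. NKH477 (200nM) was then added for 30 min. cAMP was read by HTRF.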

[10] = G protein-coupled receptor (GPCR) small molecule agonists, calcium flux assay: HEK293 wild type cell line counter screen (AID 1920065)
Summary of the method: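 Cells were plated and cultured 18 h at 37 C/5% CO2, then loaded with calcium dye for 1 h at 37 C. Compounds in DMSO were pin-transferred in agonist mode, and fluorescence (Ex/Em 480/540) was read kinetically for 3 min at 1 s intervals.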

[11] = target: 5-hydroxytryptamine receptor 2A (Homo sapiens) (UniProt P28223); experiment: 5-hydroxytryptamine receptor 2A (HTR2A) small molecule antagonists, cell-based qHTS assay (AID 1963586); further: nearly all actives have a fitted effect of over 45% in size
Summary of the method: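 Antagonist-mode intracellular calcium assay: DOI (4 nM) added after 5 min compound pre-incubation at room temperature to dye-loaded HTR2A-CHO cells. Fluorescence followed for 3 min, sampled every second.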

[12] = target: 5-hydroxytryptamine receptor 2A (Homo sapiens) (UniProt P28223); experiment: 5-hydroxytryptamine receptor 2A (HTR2A) small molecule agonists, cell-based qHTS assay (AID 1963587); further: nearly all actives have a fitted effect of over 30% in size
Summary of the method: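 HTR2A-CHO cells, plated 18 h at 37 C/5% CO2, dye-loaded 1 h at 37 C; compounds in DMSO added by pin tool (agonist mode). Intracellular calcium flux read as kinetic fluorescence on FDSS over 2 min at 1 s intervals.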

[13] = target: D(2) dopamine receptor (Homo sapiens) (UniProt P14416); experiment: Dopamine D2 receptor (DRD2) small molecule antagonists, cell-based qHTS assay (AID 1963595; active means well fitted inhibition curve with a large enough effect in the signal ratio in the repeat runs, with a control signal flat; the % refers to the signal ratio)
Summary of the method: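 HEK293 cells stably expressing DRD2, preincubated with 0.1 mM Ro20-1724 and compounds 10 min, were stimulated with 200 nM NKH477 plus 12 nM quinpirole for 30 min at room temperature; cAMP measured by HTRF (665/620 nm).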

[14] = p53 small molecule agonists, cell-based qHTS assay with human liver microsomes (AID 1963577);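 further: p53 response element beta-lactamase reporter cells with liver microsomes plus NADPH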
Summary of the method: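 Steps: plate p53RE-bla cells, incubate 5 h at 37 C; add compound in DMSO; add microsomes (0.5 mg/mL final) and NADPH (0.5 mg/mL final); incubate 16 h at 37 C; add LiveBLAzer, 2 h RT; read fluorescence.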

[15] = p53 small molecule agonists, cell-based qHTS assay with rat liver microsomes (AID 1963578)
Summary of the method: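 Metabolic activation is supplied by rat liver microsomes with NADPH (each 0.5 mg/mL final). p53RE-bla cells incubate with compound 16 h at 37 C; reporter activity is measured by LiveBLAzer fluorescence.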

[16] = p53 small molecule agonists, cell-based qHTS assay: qHTS cell viability counter screen (AID 1963581); further: nearly all actives have a fitted effect of over 45% in size
Summary of the method: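 p53RE-bla HCT-116 cells were exposed to compounds for 16 h at 37 C; after the beta-lactamase FRET read in the same wells, CellTiter-Glo was added and luminescence (intracellular ATP) read after 30 min at room temperature.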

[17] = p53 small molecule agonists, cell-based qHTS assay (AID 1963582; active means well fitted activation curve with a large enough effect in the signal ratio in the repeat runs, not every such curve was filed as active; the % refers to the signal ratio; further: potency means the concentration at half of the fitted maximal effect)
Summary of the method: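 p53RE-bla beta-lactamase reporter cells rested 5 h at 37 C/5% CO2, then received compounds in DMSO by pin transfer and were incubated 16 h at 37 C. LiveBLAzer B/G FRET substrate was loaded for 2 h at room temperature before fluorescence reading.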

[18] = cAMP Responsive Elements (CRE) small molecule agonists, cell-based qHTS assay (AID 1963590)
Summary of the method: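 CRE-bla HEK 293T cells in DMEM with 10% dialyzed FBS, NEAA, pyruvate and 25 mM HEPES were plated 18 h at 37 C/5% CO2, then exposed to compounds in DMSO for 3 h before LiveBLAzer B/G FRET substrate addition.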

[19] = cAMP Responsive Elements (CRE) small molecule antagonists, cell-based qHTS assay (AID 1963591; active means well fitted inhibition curve with a large enough effect in the signal ratio in the repeat runs, not every such curve was filed as active; the % refers to the signal ratio)
Summary of the method: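 CRE-bla HEK293T cells were plated 18 h at 37 °C/5% CO2, pinned with compound in DMSO, then stimulated with NKH477 at 0.25 uM final for 3 h. LiveBLAzer B/G FRET substrate was added and plates incubated 2 h at room temperature.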

[20] = target: Beta-2 adrenergic receptor (Homo sapiens) (UniProt P07550); experiment: Adrenergic beta2 receptor (ADRB2) small molecule agonists, cell-based qHTS assay (AID 1963593);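 further: CHO cells stably overexpressing human ADRB2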
Summary of the method: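 CHO cells stably over-expressing ADRB2 were plated overnight at 37C, then dosed with compounds plus a stimulation mix containing 100uM IBMX and 25uM Ro-20-1724 for 0.5hr at room temperature. cAMP was measured by HTRF competition, 1hr.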

Sequence of Beta-2 adrenergic receptor (Homo sapiens) (P07550 whole entry, looked up): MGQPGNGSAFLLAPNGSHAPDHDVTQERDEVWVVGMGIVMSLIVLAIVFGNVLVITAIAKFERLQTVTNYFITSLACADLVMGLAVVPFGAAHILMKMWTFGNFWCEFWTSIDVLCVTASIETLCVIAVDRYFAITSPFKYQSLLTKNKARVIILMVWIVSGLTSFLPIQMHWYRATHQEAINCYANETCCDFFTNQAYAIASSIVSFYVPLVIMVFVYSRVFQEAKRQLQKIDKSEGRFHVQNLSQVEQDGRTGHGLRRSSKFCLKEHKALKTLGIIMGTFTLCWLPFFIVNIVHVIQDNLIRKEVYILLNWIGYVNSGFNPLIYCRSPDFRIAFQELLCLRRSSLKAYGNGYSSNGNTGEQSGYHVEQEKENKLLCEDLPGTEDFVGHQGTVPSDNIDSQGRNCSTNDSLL
Sequence of Gonadotropin-releasing hormone receptor (Homo sapiens) (P30968 whole entry, looked up): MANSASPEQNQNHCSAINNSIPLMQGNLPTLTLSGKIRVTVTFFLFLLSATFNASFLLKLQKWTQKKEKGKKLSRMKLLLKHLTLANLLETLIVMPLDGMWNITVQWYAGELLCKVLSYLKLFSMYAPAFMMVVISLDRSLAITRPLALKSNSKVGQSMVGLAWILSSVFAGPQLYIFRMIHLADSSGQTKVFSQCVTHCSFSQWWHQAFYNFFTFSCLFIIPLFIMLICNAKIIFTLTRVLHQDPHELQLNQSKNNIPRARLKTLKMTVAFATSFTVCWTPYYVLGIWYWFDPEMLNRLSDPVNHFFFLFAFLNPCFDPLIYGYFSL
Sequence of Muscarinic acetylcholine receptor M1 (Homo sapiens) (P11229 whole entry, looked up): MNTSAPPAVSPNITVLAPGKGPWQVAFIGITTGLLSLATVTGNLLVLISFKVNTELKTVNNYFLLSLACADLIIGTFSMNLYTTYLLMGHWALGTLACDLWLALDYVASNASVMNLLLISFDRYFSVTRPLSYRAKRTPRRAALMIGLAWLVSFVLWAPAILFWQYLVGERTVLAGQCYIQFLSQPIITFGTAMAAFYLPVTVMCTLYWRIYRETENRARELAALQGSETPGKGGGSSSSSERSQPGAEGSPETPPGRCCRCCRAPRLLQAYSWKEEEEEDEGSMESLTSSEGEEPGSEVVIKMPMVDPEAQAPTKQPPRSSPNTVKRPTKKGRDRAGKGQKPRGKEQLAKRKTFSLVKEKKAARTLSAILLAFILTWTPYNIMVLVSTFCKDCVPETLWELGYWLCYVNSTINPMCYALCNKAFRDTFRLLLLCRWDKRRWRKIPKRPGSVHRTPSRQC
Sequence of D(2) dopamine receptor (Homo sapiens) (P14416 whole entry, looked up): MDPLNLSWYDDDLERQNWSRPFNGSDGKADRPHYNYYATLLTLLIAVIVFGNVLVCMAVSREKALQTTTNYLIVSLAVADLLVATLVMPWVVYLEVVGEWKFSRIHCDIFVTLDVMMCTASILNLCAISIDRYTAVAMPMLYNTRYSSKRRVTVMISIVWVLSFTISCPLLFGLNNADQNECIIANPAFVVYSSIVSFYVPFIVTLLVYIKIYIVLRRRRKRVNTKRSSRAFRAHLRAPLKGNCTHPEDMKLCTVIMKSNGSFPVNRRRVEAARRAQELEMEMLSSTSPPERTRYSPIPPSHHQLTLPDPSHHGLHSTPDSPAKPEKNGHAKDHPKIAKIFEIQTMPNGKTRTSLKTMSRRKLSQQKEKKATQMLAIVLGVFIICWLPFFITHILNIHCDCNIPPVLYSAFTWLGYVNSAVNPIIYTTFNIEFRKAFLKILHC
Sequence of 5-hydroxytryptamine receptor 2A (Homo sapiens) (P28223 whole entry, looked up): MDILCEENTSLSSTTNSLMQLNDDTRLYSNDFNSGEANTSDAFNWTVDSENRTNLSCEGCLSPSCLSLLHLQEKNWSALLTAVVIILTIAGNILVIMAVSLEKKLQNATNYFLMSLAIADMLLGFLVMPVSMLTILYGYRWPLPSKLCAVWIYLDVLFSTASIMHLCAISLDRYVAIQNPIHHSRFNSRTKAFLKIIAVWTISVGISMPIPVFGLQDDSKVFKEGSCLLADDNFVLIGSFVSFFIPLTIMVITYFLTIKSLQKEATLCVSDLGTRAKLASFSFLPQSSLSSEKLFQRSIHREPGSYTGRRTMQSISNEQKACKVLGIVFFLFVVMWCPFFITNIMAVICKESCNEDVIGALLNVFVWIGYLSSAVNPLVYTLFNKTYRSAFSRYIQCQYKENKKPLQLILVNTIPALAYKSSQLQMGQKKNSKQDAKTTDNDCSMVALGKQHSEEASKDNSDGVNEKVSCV
Sequence of KiSS-1 receptor (Homo sapiens) (Q969F8 whole entry, looked up): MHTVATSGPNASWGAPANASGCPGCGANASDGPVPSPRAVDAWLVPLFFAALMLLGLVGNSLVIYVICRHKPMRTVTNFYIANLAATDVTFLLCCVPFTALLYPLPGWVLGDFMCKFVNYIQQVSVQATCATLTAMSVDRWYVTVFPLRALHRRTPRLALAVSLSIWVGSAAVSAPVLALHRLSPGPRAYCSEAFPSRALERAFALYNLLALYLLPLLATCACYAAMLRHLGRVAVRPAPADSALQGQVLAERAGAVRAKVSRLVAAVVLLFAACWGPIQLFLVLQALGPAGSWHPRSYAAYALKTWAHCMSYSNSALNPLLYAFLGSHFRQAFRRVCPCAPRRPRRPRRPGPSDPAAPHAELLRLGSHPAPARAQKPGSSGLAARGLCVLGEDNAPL

| SMILES | Potency [1] | Potency [2] | Potency [3] | Potency [4] | Potency [5] | Potency [6] | Potency [7] | Potency [8] | Potency [9] | Potency [10] | Potency [11] | Potency [12] | Potency [13] | Potency [14] | Potency [15] | Potency [16] | Potency [17] | Potency [18] | Potency [19] | Potency [20] |
| --- | --- | --- | --- | --- | --- | --- | --- | --- | --- | --- | --- | --- | --- | --- | --- | --- | --- | --- | --- | --- |
| COc1ccc2cc1Oc1ccc(cc1)C[C@H]1c3c(cc4c(c3Oc3cc5c(cc3OC)CCN(C)[C@@H]5C2)OCO4)CCN1C | 23.7 µM (active) | inactive | inactive | inactive | inactive | 20.5 µM (active) | inactive | inactive | inactive | – | – | – | – | – | – | – | – | – | – | – |
| NC(=O)N(O)[C@@H]1COc2cc(OCc3ccccc3)ccc21 | inactive | inactive | – | inactive | inactive | – | inactive | inactive | – | inactive | inactive | inactive | inactive | – | – | – | – | – | – | – |
| CC(C)CCOC(=O)c1ccc(N(C)C)cc1 | inactive | inactive | – | inactive | inactive | inactive | inactive | inactive | inactive | inactive | – | inactive | – | inactive | inactive | inactive | inactive | inactive | inactive | – |
| CCO/C=C1\N=C(c2ccccc2)OC1=O | inactive | inactive | – | inactive | inactive | inactive | inactive | inactive | inactive | inactive | inactive | inactive | inactive | inactive | inactive | inactive | inactive | – | inactive | – |
| C=C[Si](OCC)(OCC)OCC | inactive | inactive | – | – | inactive | inactive | inactive | – | inactive | inactive | inactive | inactive | inactive | inactive | – | inactive | inactive | inactive | inactive | – |
| O=C1c2ccccc2C(=O)c2c(Cl)cccc21 | inactive | inactive | – | inactive | 0.965 µM (active) | – | inactive | inactive | inactive | inactive | inactive | inactive | inactive | inactive | inactive | inactive | inactive | – | – | inactive |
| CC(C)=CCCC(C)CCOC=O (configuration not stated) | inactive | inactive | – | inactive | inactive | inactive | inactive | – | inactive | inactive | inactive | inactive | inactive | inactive | inactive | inactive | inactive | inactive | inactive | – |
| CC(C)CO | inactive | inactive | – | inactive | – | – | – | inactive | inactive | inactive | – | – | inactive | – | – | inactive | – | inactive | inactive | – |
| O=S(c1cc(Cl)cc(Cl)c1O)c1cc(Cl)cc(Cl)c1O | 23.7 µM (active) | inactive | – | inactive | inactive | inactive | inactive | inactive | – | inactive | – | inactive | inactive | inactive | inactive | – | 17.8 µM (active) | – | inactive | – |
| CCOC(=O)C(F)(F)F | inactive | inactive | – | inactive | inactive | inactive | inactive | inactive | inactive | inactive | inactive | inactive | inactive | – | – | inactive | – | inactive | inactive | inactive |
| CCCCC(CC)COC(=O)c1ccccc1C(=O)O (configuration not stated) | inactive | inactive | – | inactive | inactive | – | inactive | – | – | inactive | – | inactive | – | – | – | – | – | – | – | – |
